Compound activity from PubChem BioAssay.
The list is not random: actives were taken first. Their share in the collection is about 5.3%.
HIF activator: HIF pathway transcriptional activators, primary screen, cell-based, U2OS HRE-luciferase, luminescence | U2OS HRE-luciferase reporter; normalized: DMSO 0%, desferrioxamine 100% | activation, % at 7.5 µM (by protocol) | 300,000 compounds, 0.32% hits;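 active means mean activation of at least 10% of the iron chelator positive control signal, with at least half of replicates also reaching 10%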
Mot1-301 SUMO: yeast Mot1-301 growth rescue at high temperature, primary screen, SUMOylation pathway inhibitor project, S. cerevisiae, ATP luminescence, 38.5C | growth rescue, % at 18.8 µM | S. cerevisiae Mot1-301 growth rescue; percent above DMSO median, 100 means doubled | 320,000 compounds, 1% hits;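 active means every valid replicate shows activation above 250% relative to neutral control wells; inactive means the rest, any valid replicate at or below 250%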;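 further: OY570 slx delta 5 strain wells were the positive control but not used for scaling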
ALR inh: inhibitors of human ALR sulfhydryl oxidase, primary screen, biochemical, H2O2 detection, HRP-luminol luminescence, single point | FAD-linked sulfhydryl oxidase ALR (Homo sapiens), P55789 | purified ALR, DTT oxidation | inhibition, % (test concentration not listed) | 290,000 compounds, 3.8% hits | AID 485317, 2010;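 active means mean replicate inhibition above about 79%, with every replicate also reaching it, limit read from the data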
Target sequence (P55789 whole entry, looked up): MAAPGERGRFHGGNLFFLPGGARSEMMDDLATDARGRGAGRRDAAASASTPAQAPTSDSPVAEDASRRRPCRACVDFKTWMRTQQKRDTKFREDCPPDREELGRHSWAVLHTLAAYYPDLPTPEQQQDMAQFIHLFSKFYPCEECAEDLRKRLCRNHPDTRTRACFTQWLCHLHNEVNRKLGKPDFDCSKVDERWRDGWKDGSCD
M18AAP inhibitor: PfM18AAP inhibitors, malaria aminopeptidase, primary screen, biochemical, QFRET, recombinant enzyme; M18 aspartyl aminopeptidase (Plasmodium falciparum 3D7); H-Glu-NHMec fluorogenic cleavage; inhibition, % at 7.35 µM; 290,000 compounds, 1.2% hits;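 active means inhibition above the campaign mean inhibition over all tested compounds plus 3 SD, cut at about 28% in these data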;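 further: 0% = plate median of test compound wells and 100% = 2 mM ZnCl2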
* marks the source's active call; other numbers are inactive results; ? = inconclusive; . = no result shown.

SMILES	HIF activator	Mot1-301 SUMO	ALR inh	M18AAP inhibitor
Oc1[nH]c2ccccc2c1C=Nc1ccccc1	4	0	.	6
O=C1CSC(c2ccccn2)N1c1cccc(Cl)c1 (centres undefined)	0	5	99*	7
CN(C)Cc1c(O)ccc2c(=O)c(-c3ccc(Cl)cc3)coc12	0	-1	11	-11
COc1ccccc1/C=C1\SC(=S)N(NS(=O)(=O)c2ccc(C)cc2)C1=O	0	13	97*	2
O=C1CCCN1CC(=O)N1CCCC(Nc2cccc(F)c2)C1 (centres undefined)	0	-3	27	-5
O=c1cc(-c2ccccc2Cl)oc2c(NS(=O)(=O)c3ccccc3OC(F)(F)F)ccc(O)c12	0	-13	-6	.
COC(=O)c1c(NC(=O)C2CC=CCC2C(=O)O)sc2c1CCCCC2 (centres undefined)	0	2	6	29*
Cc1cccc(C(=O)Oc2ccccc2/C=N/Nc2ccc([N+](=O)[O-])cc2)c1	.	22	-3	-9
COc1ccc(C(=O)/C=C/c2ccccc2)c(O)c1	3	-11	53	-4
COc1ccc(CCNc2cc(C)[nH]c(=O)c2)cc1OC	-2	-4	-5	10
CC(C)(O)C(=O)NNC(=S)NCc1ccco1	-1	0	0	42*
C/C(=N\Nc1ncnc2sc(C)c(C)c12)c1ccccn1	96*	-15	.	19
COc1ccc(CCNC(=O)c2cccnc2SC)cc1	.	323	.	-6
O=C(CSCc1ccccc1Br)NNC(=S)NCc1ccco1	-2	-16	-8	29*
COc1cc(/C=C2/C(=N)N3N=C(CC(=O)N4CCOCC4)SC3=NC2=O)ccc1OC(C)c1ccccc1 (centres undefined)	1	-2	12	-10
COc1cccc(/C=N/Nc2ccc([N+](=O)[O-])cn2)c1O	50*	9	-6	14
Cc1cccc(NCc2ccccc2O)c1	0	.	99*	-9
Cc1cc(=O)[nH]c(N/N=C/c2ccc(N(C)C)cc2)n1	1	65	99*	8
N#C/C(=C(/O)CN1CCOCC1)c1nc(-c2ccccc2)cs1	.	1	36	-4
CC(C)CC(=O)N1CCN(S(=O)(=O)c2ccc3ccccc3c2)CC1	0	9	-23	7
NNc1cc([N+](=O)[O-])cc2c1C(=O)N(Cc1ccccc1)S2=O (centres undefined)	0	-9	-17	42*
C=CCNC(=S)Nc1cccc2[nH]ncc12	0	259	1	14
O=C(NNC(=O)c1cccnc1Cl)c1ccc(F)cc1	0	-1	0	-23
O=c1c2c3c(sc2ncn1/N=C/c1ccc([N+](=O)[O-])o1)CCCC3	0	290*	-14	0
CCCCn1c(-c2ccco2)n[nH]c1=S	0	.	98*	19
SMILES	HIF activator	Mot1-301 SUMO	ALR inh	M18AAP inhibitor
CCOc1ccc(-c2cc(N)n(S(=O)(=O)c3ccc(OC)c(OC)c3)n2)cc1	0	3	-4	-2
Cc1cc(S(=O)(=O)Nc2ccc3ccccc3c2)c(C)s1	0	158	5	-2
O=C(Cc1ccc(S(=O)(=O)N2CCOCC2)s1)Nc1ccc(S(=O)(=O)N2CCCCC2)cc1	?	1	-3	.
CC(=O)Nc1ccc(NC(=O)CSc2nc3nc(-c4cccs4)cc(C(F)(F)F)c3c(=O)[nH]2)cc1	0	6	99*	0
Cc1nc(C(=O)N2CCCC(Nc3ccc(C)c(C)c3)C2)cs1 (centres undefined)	-1	0	99*	1
O=C(CSc1nc2cc([N+](=O)[O-])ccc2n1-c1ccccc1)NCc1ccc2c(c1)OCO2	0	-15	?	38*
COc1cc(C(=O)O/N=C2/C=C(C)C(=O)C=C2C)cc(OC)c1OC	0	33	26	-1
CN(C)c1ccc(C(=O)N2CCCC2)cc1	1	.	98*	5
CCN(CCNC(=O)C1CCN(S(=O)(=O)c2cccc3nsnc23)CC1)c1ccccc1	0	267	99*	5
O=C(CN1C(=O)S/C(=C\C=C\c2ccccc2)C1=O)Nc1ccccc1C(=O)O	0	2	97*	13
CCc1ccc(C(=O)OCC(=O)c2c(N)n(CC(C)C)c(=O)n(C)c2=O)cc1	0	-6	0	-16
Cc1ccc(CNC(=O)CCc2nnc(Cc3ccc(-c4ccccc4)cc3)o2)o1	0	217	97*	-3
CC(=O)/C(=N\Nc1ccccc1)Sc1nncn1C	0	8	98*	16
Cc1nc2cc3nc(C)sc3cc2s1	4	-26	-24	29*
